Results published in PMC11062922 (Nature Chemical Biology, 2023).
Like-named read-outs stand apart in the source and are kept apart here.

Tests used:
Set-up in all cases: species or system human, MV4-11 + K-562 + COLO205 + SK-N-BE2 + OVCAR-8
[1] = tested on: BMP2K; details: read-out: apparent Kd, compound concentrations: 100 nM and 1000 nM (sheet 'Samples'), n = 1
[2] = tested on: MARK4; details: read-out: apparent Kd, compound concentrations: 100 nM and 1000 nM (sheet 'Samples'), n = 1
[3] = tested on: PRKAA1; details: read-out: apparent Kd, n = 1
[4] = tested on: PRKAG2; details: read-out: apparent Kd, compound concentrations: 100 nM and 1000 nM (sheet 'Samples'), n = 1
[5] = tested on: TAOK2; details: read-out: apparent Kd, n = 1
[6] = tested on: ULK1; details: read-out: apparent Kd, compound concentrations: 100 nM and 1000 nM (sheet 'Samples'), n = 1
[7] = tested on: IKBKE; details: read-out: apparent Kd, n = 1
[8] = tested on: PIK3C3; details: read-out: apparent Kd, n = 1
[9] = tested on: MAP4K2; details: read-out: apparent Kd, n = 1
[10] = tested on: PIP4K2C; details: read-out: apparent Kd, n = 1
[11] = tested on: STK4; details: read-out: apparent Kd, n = 1
[12] = tested on: COX5A; details: read-out: apparent Kd, n = 1
[13] = tested on: TNIK; details: read-out: apparent Kd, compound concentrations: 100 nM and 1000 nM (sheet 'Samples'), n = 1
[14] = tested on: MAP3K11; details: read-out: apparent Kd, compound concentrations: 100 nM and 1000 nM (sheet 'Samples'), n = 1
[15] = tested on: PRKAA2; details: read-out: apparent Kd, compound concentrations: 100 nM and 1000 nM (sheet 'Samples'), n = 1
[16] = tested on: STK26; details: read-out: apparent Kd, n = 1
[17] = tested on: BRAF; details: read-out: apparent Kd, compound concentrations: 100 nM and 1000 nM (sheet 'Samples'), n = 1
[18] = tested on: PIK3C2A; details: read-out: apparent Kd, compound concentrations: 100 nM and 1000 nM (sheet 'Samples'), n = 1
[19] = compound concentrations:100 nM and 1000 nM (sheet 'Samples')

Compound: CN1C(=O)c2ccccc2N(C)c2nc(Nc3cnn(C4CCNCC4)c3)ncc21 [XMD-17-51]
- potency estimated from few doses ([1]; CATDS: 1.6944830002157098E-2): 771 nM
- potency estimated from few doses ([2]; CATDS: 2.0662278149912901E-2): 412 nM
- potency estimated from few doses ([3]; compound concentrations: 100 nM and 1000 nM (sheet 'Samples'), CATDS: 1.61806798261299E-2): 911 nM
- potency estimated from few doses ([4]; CATDS: 1.7077716006994301E-2): 750 nM
- potency estimated from few doses ([5]; compound concentrations: 100 nM and 1000 nM (sheet 'Samples'), CATDS: 5.5086775745804402E-2): 42.4 nM
- potency estimated from few doses ([6]; CATDS: 5.3093581497725799E-2): 45.5 nM

Compound: CCn1cc(-c2ccnc3[nH]c(-c4cccc(CN(C)C)c4)cc23)c(-c2ccc(NC(=O)N(C)C)cc2)n1 [GSK1070916]
- potency estimated from few doses [7, 19]: 1960 nM
- potency estimated from few doses [8, 19]: 1500 nM

Compound: CS(=O)(=O)Cc1ccc(Nc2nccc(-c3c(-c4cccc(NC(=O)C5CCCCC5)c4)nn4ncccc34)n2)cc1 [GSK350559A]
- potency estimated from few doses [9, 19]: 1890 nM
- potency estimated from few doses [10, 19]: 136 nM
- potency estimated from few doses [11, 19]: 1770 nM

Compound: CCc1nc(-c2cccc(N(C)S(=O)(=O)c3ccccc3)c2)c(-c2ccnc(Nc3ccc(N4CCN(C(C)=O)CC4)nc3)n2)s1 [GSK1645895A]
- potency estimated from few doses ([8]; compound concentrations: 100 nM and 1000 nM (sheet 'Samples'), CATDS: 0.15936807020930999): 1340 nM

Compound: COc1ccc(CNC(=O)NC2CCN(c3ccnc(Nc4cc(OC)c(OC)c(OC)c4)n3)C2)cc1 (centres unmarked) [GSK1379748A]
- potency estimated from few doses ([10]; compound concentrations: 100 nM and 1000 nM (sheet 'Samples'), CATDS: 0.31006537475482299): 2120 nM

Compound: COc1cccc(-n2ncc3c(N/N=C/c4ccc(C(=O)NCCN(C)C)cc4)ncnc32)c1.Cl [GW784307A]
- potency estimated from few doses ([1]; CATDS: 2.5475842805915101E-2): 2050 nM
- potency estimated from few doses ([12]; compound concentrations: 100 nM and 1000 nM (sheet 'Samples'), CATDS: 2.84173796904106E-2): 1280 nM

Compound: COc1cc(Nc2ccnc3cc(-c4ccncc4)ccc23)cc(OC)c1OC.Cl [GW494610A]
- potency estimated from few doses ([13]; CATDS: 2.73925679017063E-2): 689 nM

Compound: O=C1N=C(NCc2cccs2)SC1Cc1ccc2ncccc2c1 (centres unmarked) [RO4629078-000]
- potency estimated from few doses ([1]; CATDS: 1.0249270291889601E-2): 630 nM
- potency estimated from few doses ([14]; CATDS: 8.9937609356747009E-3): 890 nM
- potency estimated from few doses ([2]; CATDS: 9.8317273929225003E-3): 699 nM
- potency estimated from few doses ([10]; compound concentrations: 100 nM and 1000 nM (sheet 'Samples'), CATDS: 1.8402634239812199E-2): 201 nM
- potency estimated from few doses ([3]; compound concentrations: 100 nM and 1000 nM (sheet 'Samples'), CATDS: 1.35837809267181E-2): 343 nM
- potency estimated from few doses ([15]; CATDS: 1.00285824398185E-2): 665 nM
- potency estimated from few doses ([4]; CATDS: 1.6046460203227E-2): 253 nM
- potency estimated from few doses ([6]; CATDS: 1.26661320847058E-2): 394 nM

Compound: CCN(CC)CCOc1ccc(Nc2ncc3cc(-c4c(Cl)cccc4Cl)c(=O)n(C)c3n2)cc1 [SB-601273]
- potency estimated from few doses [5, 19]: 1150 nM

Compound: Nc1nc(-c2ccc3c(N)n[nH]c3c2)cc(N2CCCCC2)n1 [GSK2228768A]
- potency estimated from few doses [12, 19]: 1060 nM
- potency estimated from few doses [16, 19]: 1330 nM

Compound: CC(C)c1nc(-c2cccc(NS(=O)(=O)c3ccccc3)c2)c(-c2ccnc(Nc3ccc4c(c3)CN(C)CC4)n2)s1 [GSK1649598A]
- potency estimated from few doses ([17]; CATDS: 1.66184718911398E-2): 621 nM
- potency estimated from few doses ([5]; compound concentrations: 100 nM and 1000 nM (sheet 'Samples'), CATDS: 1.5717541572097499E-2): 739 nM
- potency estimated from few doses ([13]; CATDS: 1.2157872123198099E-2): 2170 nM

Compound: Cc1cccc(Nc2nc(NCCN)ncc2C(N)=O)c1 [GSK1292139B]
- potency estimated from few doses ([9]; compound concentrations: 100 nM and 1000 nM (sheet 'Samples'), CATDS: 7.8363425236556997E-2): 1110 nM
- potency estimated from few doses ([13]; CATDS: 7.7542557386304695E-2): 1140 nM

Compound: Cl.Cl.Cl.c1ccc(Oc2ccc(Nc3ccnc4cc(-c5ccc(CN6CCNCC6)o5)ccc34)cc2)nc1.c1ccc(Oc2ccc(Nc3ccnc4cc(-c5ccc(CN6CCNCC6)o5)ccc34)cc2)nc1 [GW567142A]
- potency estimated from few doses ([18]; CATDS: 1.69384830257906E-2): 2080 nM
- potency estimated from few doses ([13]; CATDS: 1.6971599300490501E-2): 2060 nM

Compound: CS(=O)(=O)CCNCc1ccc(-c2ccc3ncnc(Nc4ccc(OCc5cccc(F)c5)c(C(F)(F)F)c4)c3c2)o1 [GW576484X]
- potency estimated from few doses ([2]; CATDS: 5.9224998960535298E-2): 1370 nM
- potency estimated from few doses ([18]; CATDS: 5.2836581053762099E-2): 1740 nM

Compound: CN(C)Cc1ccc(-c2ccc3c(Nc4ccc(Oc5ccccn5)cc4)ccnc3c2)o1 [GW567148X]
- potency estimated from few doses ([3]; compound concentrations: 100 nM and 1000 nM (sheet 'Samples'), CATDS: 1.81087827293436E-2): 1380 nM

Compound: O=S(=O)(CCOCc1ccc(-c2ccc3ncnc(Nc4ccc(OCc5cccc(F)c5)c(Cl)c4)c3c2)o1)c1ccccc1 [GW615311X]
- potency estimated from few doses ([7]; compound concentrations: 100 nM and 1000 nM (sheet 'Samples'), CATDS: 3.0296968888376598E-2): 1150 nM
- potency estimated from few doses ([18]; CATDS: 2.34385173398927E-2): 2050 nM
- potency estimated from few doses ([16]; compound concentrations: 100 nM and 1000 nM (sheet 'Samples'), CATDS: 2.23099896492461E-2): 2340 nM

Compound: CN1CCc2ccc(Nc3nccc(-c4c(-c5cccc(NC(=O)c6c(F)cccc6F)c5)nc5ccccn45)n3)cc2C1.Cl [GSK1010829B]
- potency estimated from few doses ([11]; compound concentrations: 100 nM and 1000 nM (sheet 'Samples'), CATDS: 3.6315985659661598E-2): 1170 nM
- potency estimated from few doses ([5]; compound concentrations: 100 nM and 1000 nM (sheet 'Samples'), CATDS: 3.64108611477112E-2): 1170 nM

Compound: CC(=O)N1CCN(c2ccc(Nc3nccc(-c4sc(C(C)C)nc4-c4cccc(NS(=O)(=O)c5ccccc5)c4)n3)cn2)CC1 [GSK1645872A]
- potency estimated from few doses ([17]; CATDS: 3.03150696001999E-2): 721 nM

Compound: COc1cc2ncn(-c3cc(OCCCc4ccccc4)c(C(N)=O)s3)c2cc1OC [GSK205189A]
- potency estimated from few doses [3, 19]: 1020 nM

Compound: CC(C)c1nc(-c2cccc(NS(=O)(=O)c3c(F)cccc3F)c2F)c(-c2ccnc(Nc3ccc(N4CCOCC4)nc3)n2)s1 [GSK2008607A]
- potency estimated from few doses ([17]; CATDS: 1.89965490605935E-2): 1670 nM
- potency estimated from few doses ([14]; CATDS: 3.6955578451965801E-2): 316 nM
- potency estimated from few doses ([15]; CATDS: 2.0597012246937899E-2): 1250 nM
